Laboratory results: PubChem BioAssay (NCI)
Compounds without any hit were thinned out: in the full panel of roughly 79,000, 15% have a hit. Unmarked numbers belong to inactive results. The source made the active and inactive calls. Rule as the data show it: active = growth inhibition above about 70%; inactive = the rest.

Columns and labels:
[1] = NCI Yeast Anticancer Drug Screen. Data for the rad50 strain (AID 155);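 also: 0% = growth of vehicle-only cultures of the same strain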; conditions: S. cerevisiae rad50 strain growth inhibition, hits give high values
Procedure, shortened: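 Vehicle-treated cultures provide the reference for the growth inhibition reported for compound-exposed, repair-deficient yeast.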

[2] = NCI Yeast Anticancer Drug Screen. Data for the mec2-1 strain (AID 157); conditions: S. cerevisiae mec2-1 strain, hits give high values
Procedure, shortened: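 Growth inhibition is read against vehicle-treated controls after compound exposure of the mec2-1 yeast strain, which is defective in DNA damage repair or cell cycle control.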

[3] = NCI Yeast Anticancer Drug Screen. Data for the sgs1 mgt1 strain (AID 161);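 also: 0% = growth of cultures given vehicle only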; conditions: S. cerevisiae sgs1 mgt1 strain, hits give high values
Procedure, shortened: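 Percent growth inhibition was derived by comparing compound-exposed mutant yeast with vehicle-exposed cultures. The strain carries alterations in DNA damage repair.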

[4] = NCI Yeast Anticancer Drug Screen. Data for the cln2 rad14 strain (AID 165);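 also: 0% = growth equal to vehicle treated cultures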; conditions: S. cerevisiae cln2 rad14 strain, hits give high values
Procedure, shortened: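 Growth inhibition, relative to vehicle-treated controls, is the read-out. The test organism is a yeast strain with defined genetic alterations, cln2 rad14.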

[5] = NCI Yeast Anticancer Drug Screen. Data for the bub3 strain (AID 167); conditions: S. cerevisiae bub3 mutant strain, hits give high values
Procedure, shortened: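 Mutant yeast screening strain plus compound; vehicle-treated cultures serve as the 0% inhibition reference.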

[6] = NCI Yeast Anticancer Drug Screen. Data for the mlh1 rad18 strain (AID 175); conditions: S. cerevisiae mlh1 rad18 strain growth inhibition, hits give high values
Procedure, shortened: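 Cells of a genetically altered yeast strain, deficient in DNA damage repair, were treated with compound. Their growth was then compared with that of vehicle-treated cultures to give inhibition.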

[7] = at 5.0 µM (retest, dose inferred, filed as 0.5)
[8] = at 50.0 µM (retest, dose inferred, filed as 5.0)

Structure (SMILES) | growth inhibition [1, 7] | growth inhibition [1, 8] | growth inhibition ([1]; at 50.0 µM) | growth inhibition [2, 7] | growth inhibition [2, 8] | growth inhibition ([2]; at 50.0 µM) | growth inhibition [3, 7] | growth inhibition [3, 8] | growth inhibition ([3]; at 50.0 µM) | growth inhibition [4, 7] | growth inhibition [4, 8] | growth inhibition ([4]; at 50.0 µM) | growth inhibition [5, 7] | growth inhibition [5, 8] | growth inhibition ([5]; at 50.0 µM) | growth inhibition [6, 7] | growth inhibition [6, 8] | growth inhibition ([6]; at 50.0 µM)
Oc1c(I)cc(I)cc1I | -6% | 91% (active) | 38% | -3% | 95% (active) | 43% | -9% | 53% | 7.7% | -4% | 94% (active) | -32.6% | -5% | 82% (active) | 67.6% | -3% | 92% (active) | 63.4%
CN(C)N(P(N)(Cl)(c1ccccc1)c1ccccc1)P(N)(Cl)(c1ccccc1)c1ccccc1 | 13% | 90% (active) | 63.2% | 22% | 97% (active) | 54.5% | -221% | 96% (active) | 44.9% | 0% | 88% (active) | 58.5% | 4% | 88% (active) | 49.5% | 25% | 96% (active) | 50.6%
CC(C)NC1CC2CCCCC2CC1c1ccccc1 (stereo not given) | 1% | 51% | 79.8% (active) | 4% | 25% | 83.3% (active) | 10% | 68% | 90.9% (active) | 3% | 57% | 82.3% (active) | 17% | 53% | 82.4% (active) | 20% | 74% (active) | 88.8% (active)
O=C1[O][Hg][c]2c1cccc2[N+](=O)[O-] | 99% (active) | 99% (active) | 99.2% (active) | 100% (active) | 100% (active) | 99.2% (active) | 100% (active) | 100% (active) | 99.4% (active) | 52% | 98% (active) | 97.6% (active) | 100% (active) | 100% (active) | 99.4% (active) | 100% (active) | 99% (active) | 99.2% (active)
Oc1c(Cl)c(Cl)cc(Cl)c1Cc1c(Cl)cc(Cl)c(Cl)c1[O][Pb]([c]1ccccc1)([c]1ccccc1)[c]1ccccc1 | 99% (active) | 87% (active) | 99.5% (active) | 99% (active) | 90% (active) | 99.5% (active) | 99% (active) | 89% (active) | 99.7% (active) | 99% (active) | 87% (active) | 99% (active) | 99% (active) | 89% (active) | 99.3% (active) | 99% (active) | 87% (active) | 99.5% (active)
O=C(Nc1n[c]([Hg][Cl])[c]([Hg][Cl])s1)OCc1ccccc1 | 99% (active) | 98% (active) | 99% (active) | 99% (active) | 99% (active) | 99.5% (active) | 98% (active) | 99% (active) | 99.3% (active) | 34% | 99% (active) | 98.9% (active) | 100% (active) | 99% (active) | 99.2% (active) | 99% (active) | 98% (active) | 98.9% (active)
O=[N+]([O-])c1cc([N+](=O)[O-])c(Cl)s1 | 98% (active) | 99% (active) | 99.5% (active) | 99% (active) | 83% (active) | 99.7% (active) | 99% (active) | 100% (active) | 99.4% (active) | 99% (active) | 98% (active) | 99.3% (active) | 99% (active) | 99% (active) | 99.5% (active) | 99% (active) | 99% (active) | 99.6% (active)
COc1cc(/C=C/[N+](=O)[O-])c(OC)cc1Br | 44% | 58% | 59.9% | 27% | 45% | 83.3% (active) | 15% | 87% (active) | 87% (active) | 37% | 25% | 73% (active) | 24% | 75% (active) | 88.2% (active) | 38% | 40% | 89.2% (active)
CCOC(=O)NP(=O)(NNc1ccccc1)NNc1ccccc1 | 79% (active) | 98% (active) | 100% (active) | 82% (active) | 96% (active) | 98.8% (active) | 92% (active) | 98% (active) | 98.8% (active) | 84% (active) | 99% (active) | 98.2% (active) | 93% (active) | 98% (active) | 98.8% (active) | 92% (active) | 98% (active) | 98.2% (active)
CCC[CH2][Sn]1([CH2]CCC)[O]C(=O)CN=Cc2ccccc2[O]1 | 88% (active) | 88% (active) | 88.5% (active) | 92% (active) | 92% (active) | 92% (active) | 85% (active) | 85% (active) | 90% (active) | 91% (active) | 91% (active) | 90.8% (active) | 90% (active) | 90% (active) | 89.9% (active) | 90% (active) | 90% (active) | 89.5% (active)
